Experimental findings from PubChem BioAssay (Tox21) are described below.

Several values for one entry are separate records, joined by “and”; a condition that tells them apart may be missing. Equal entries are not always repeated. Results filed as inconclusive are left out. More than one record can exist for a structure, and the calls need not agree. Activity calls are given as the source filed them. Unless noted, calls follow the shape of the dose curve; as a rule, active = well fitted curve in the direction sought with a large enough effect in the repeat runs; inconclusive = weak or mixed curves; inactive = no such curve, though single readings can be large; an effect the other way counts as inactive or inconclusive.

Experiment [1] in a line: qHTS assay to identify small molecule agonists of the peroxisome proliferator-activated receptor delta (PPARd) signaling pathway - cell viability counter screen (AID 743211). Also: nearly all actives have a fitted effect of over 55% in size. Also: potency is read from the fitted curve at half-maximal effect. The gist of the method: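 Luminescent ATP viability assay (CellTiter-Glo, 30 min RT) in UAS-bla HEK293H cells carrying the PPAR delta reporter construct, 3000 cells/well, after a 17 h compound treatment at 37 C.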
(In qHTS, concentration-response curves come from the screen itself.)

Experiment [2] concerns the target Peroxisome proliferator-activated receptor delta (Homo sapiens) (UniProt Q03181). Put plainly: qHTS assay to identify small molecule agonists of the peroxisome proliferator-activated receptor delta (PPARd) signaling pathway (AID 743212; calls by dose curve). The gist of the method: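 HEK293H PPARd-bla cells; 5 h preincubation 37 C/5% CO2; compound (DMSO) 37 C; LiveBLAzer B/G FRET substrate 2 h RT; fluorescence intensity.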

Experiment [3] in a line: qHTS assay to identify small molecule antagonists of the peroxisome proliferator-activated receptor delta (PPARd) signaling pathway - cell viability counter screen (AID 743213). Also: nearly all actives have a fitted effect of over 50% in size. Also: potency is read from the fitted curve at half-maximal effect. The method in brief:
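Viability counter-screen, qHTS format: PPARd-bla HEK293H, L165041 300 nM final, 17 h compound exposure at 37 C, CellTiter-Glo luminescence after 30 min RT.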

The target of experiment [4] is Peroxisome proliferator-activated receptor delta (Homo sapiens) (UniProt Q03181). Description: qHTS assay to identify small molecule antagonists of the peroxisome proliferator-activated receptor delta (PPARd) signaling pathway (AID 743215; active = well fitted inhibition curve with a large enough effect in the signal ratio in the repeat runs, not every such curve was filed as active; the % refers to the signal ratio;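 also: cells stimulated with agonist L165041 at 300 nM final during compound exposure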; also: potency is read from the fitted curve at half-maximal effect). The gist of the method: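 PPARd UAS-bla HEK293H cells were pre-incubated 5 h at 37 C, then given test compounds in DMSO plus agonist L165041 (300 nM final). After 17 h at 37 C, beta-lactamase FRET substrate was added; fluorescence read after 2 h at room temperature.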

For experiment [5], the target named is Bile acid receptor (Homo sapiens) (UniProt Q96RI1). Put plainly: qHTS assay to identify small molecule antagonists of the farnesoid-X-receptor (FXR) signaling pathway (AID 743217; active = well fitted inhibition curve with a large enough effect in the signal ratio in the repeat runs, not every such curve was filed as active; the % refers to the signal ratio). The method in brief: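 FXR-UAS-bla HEK 293T cells pre-incubated 5 h at 37 °C, then exposed to compounds with chenodeoxycholic acid (50 uM final) for 16 h at 37 °C. Beta-lactamase reporter read by LiveBLAzer B/G FRET substrate fluorescence after 2 h at room temperature.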

A short description of experiment [6]: qHTS assay to identify small molecule agonists of the farnesoid-X-receptor (FXR) signaling pathway - cell viability counter screen (AID 743218). Also: nearly all actives have a fitted effect of over 45% in size. Also: potency is read from the fitted curve at half-maximal effect. The gist of the method:
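FXR-UAS-bla HEK 293T cells, plated 5 h at 37 C, were exposed to compounds for 16 h at 37 C. CellTiter-Glo was then added to the same wells as the bla readout; luminescence read after 30 min at room temperature.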

In experiment [7] the target is Bile acid receptor (Homo sapiens) (UniProt Q96RI1). Description: qHTS assay to identify small molecule agonists of the farnesoid-X-receptor (FXR) signaling pathway (AID 743220; active = well fitted activation curve with a large enough effect in the signal ratio in the repeat runs, not every such curve was filed as active; the % refers to the signal ratio). The method in brief: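 Beta-lactamase reporter under UAS control in GeneBLAzer FXR HEK 293T cells (5000/well) measured with LiveBLAzer FRET substrate after 2 h at room temperature. Compound exposure lasted 16 h at 37C.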

Experiment [8] can be described thus: qHTS assay to identify small molecule antagonists of the farnesoid-X-receptor (FXR) signaling pathway - cell viability counter screen (AID 743221; active = well fitted cell-killing curve with a large enough effect in the repeat runs, not every such curve was filed as active; also: nearly all actives have a fitted effect of over 50% in size). The method in brief:
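In GeneBLAzer FXR-UAS-bla HEK 293T cells stimulated with 50 uM chenodeoxycholic acid (final), compounds acted for 16 h at 37 C. Viability was assessed afterwards by CellTiter-Glo luminescence.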

Experiment [9] concerns the target Vitamin D3 receptor (Homo sapiens) (UniProt P11473). Put plainly: qHTS assay to identify small molecule agonists of the vitamin D receptor (VDR) signaling pathway (AID 743222; calls by dose curve). The method in brief:
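VDR-bla cells were plated 4 h at 37C/5% CO2, then exposed to compounds in DMSO for 16 h. After LiveBLAzer B/G FRET substrate addition and 2 h at room temperature, beta-lactamase reporter fluorescence was read.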

The target is the same in experiment [10]. Put plainly: qHTS assay to identify small molecule antagonists of the vitamin D receptor (VDR) signaling pathway (AID 743223; active = well fitted inhibition curve with a large enough effect in the signal ratio in the repeat runs, not every such curve was filed as active; the % refers to the signal ratio). The method in brief: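 Agonist 1alpha,25-dihydroxyvitamin D3 (3 nM in well) was added with each compound to VDR-bla cells preincubated 4 h. Cells stood 16 h at 37C, then FRET substrate 2 h at room temperature; fluorescence intensity recorded.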

Sequence of Bile acid receptor (Homo sapiens) (Q96RI1 whole entry, looked up): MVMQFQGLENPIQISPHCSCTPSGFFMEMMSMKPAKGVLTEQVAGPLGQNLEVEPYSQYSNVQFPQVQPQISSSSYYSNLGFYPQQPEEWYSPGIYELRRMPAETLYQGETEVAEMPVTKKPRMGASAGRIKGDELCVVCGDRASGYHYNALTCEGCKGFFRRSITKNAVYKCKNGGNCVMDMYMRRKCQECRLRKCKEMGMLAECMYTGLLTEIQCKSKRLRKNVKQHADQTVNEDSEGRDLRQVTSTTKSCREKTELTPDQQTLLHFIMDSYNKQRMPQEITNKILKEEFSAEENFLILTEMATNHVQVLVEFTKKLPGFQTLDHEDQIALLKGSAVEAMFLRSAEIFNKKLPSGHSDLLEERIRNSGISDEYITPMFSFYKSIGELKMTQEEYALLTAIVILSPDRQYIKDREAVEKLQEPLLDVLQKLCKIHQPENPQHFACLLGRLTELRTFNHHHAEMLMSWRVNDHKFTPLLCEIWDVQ
Sequence of Peroxisome proliferator-activated receptor delta (Homo sapiens) (Q03181 whole entry, looked up): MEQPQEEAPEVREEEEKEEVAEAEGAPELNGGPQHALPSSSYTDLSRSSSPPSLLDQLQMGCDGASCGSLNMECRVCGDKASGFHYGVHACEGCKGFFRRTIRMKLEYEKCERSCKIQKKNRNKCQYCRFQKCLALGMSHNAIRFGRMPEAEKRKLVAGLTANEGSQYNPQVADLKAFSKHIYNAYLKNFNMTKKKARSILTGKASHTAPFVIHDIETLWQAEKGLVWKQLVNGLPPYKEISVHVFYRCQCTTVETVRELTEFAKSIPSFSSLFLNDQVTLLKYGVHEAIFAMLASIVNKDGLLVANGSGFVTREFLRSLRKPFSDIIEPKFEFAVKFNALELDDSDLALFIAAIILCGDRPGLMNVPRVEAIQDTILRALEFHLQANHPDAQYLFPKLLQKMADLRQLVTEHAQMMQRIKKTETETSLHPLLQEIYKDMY
Sequence of Vitamin D3 receptor (Homo sapiens) (P11473 whole entry, looked up): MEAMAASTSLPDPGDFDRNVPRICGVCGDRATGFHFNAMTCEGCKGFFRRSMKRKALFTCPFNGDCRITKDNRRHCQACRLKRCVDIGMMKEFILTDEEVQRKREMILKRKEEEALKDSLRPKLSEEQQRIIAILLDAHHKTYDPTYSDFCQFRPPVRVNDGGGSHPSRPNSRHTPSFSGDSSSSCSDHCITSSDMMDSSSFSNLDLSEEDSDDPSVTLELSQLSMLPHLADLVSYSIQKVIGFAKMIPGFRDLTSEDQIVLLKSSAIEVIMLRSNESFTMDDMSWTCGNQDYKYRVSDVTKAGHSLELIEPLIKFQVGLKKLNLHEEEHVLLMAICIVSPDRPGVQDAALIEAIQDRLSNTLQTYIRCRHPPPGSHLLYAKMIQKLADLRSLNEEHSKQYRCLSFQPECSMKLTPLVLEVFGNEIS

For `CN(C)c1nc(=O)n(C2CCCCC2)c(=O)n1C`, the Potency result in experiment [1], in experiment [2], in experiment [3], in [4], in experiment [5] and in [6] was “inactive” throughout. Besides, the Potency result in experiment [7], in [8] and in [10] was “inactive” each time. In addition, the compound was called inactive in experiment [9].

Regarding `Oc1ccc(Cl)cc1Cc1ccccc1`, the Potency in experiment [1] was 54.9 µM (active); in experiment [3], 44.2 µM (active) and inactive; in [6] it was 60.5 µM (active) and inactive. Further, the Potency result in [2], in experiment [4] and in [8] was “inactive” in each case.

As to `O=C1Nc2ccc(Cl)cc2C(c2ccccc2)=NC1O` (stereo not given), the Potency result in experiment [1], in experiment [2], in [3], in experiment [4], in experiment [5] and in experiment [6] was “inactive” in each case. For the same compound, the Potency result in experiment [7] was “inactive”. In [9], the call was inactive.

As for `N#Cc1cccnc1`, the Potency result in experiment [1], in experiment [2], in experiment [3], in [4], in experiment [5] and in experiment [6] was “inactive” throughout. Besides, in experiment [7], the Potency entry was “inactive”. Moreover, the compound was called inactive in experiment [9].

Regarding `CCCCSP(=O)(SCCCC)SCCCC`, the Potency entry in experiment [1], in [2], in experiment [3], in [4], in experiment [5] and in [6] was “inactive” each time. Moreover, the Potency result in experiment [7] and in experiment [8] was “inactive” each time. Also, the outcome in experiment [9] was inactive.

Regarding `CC(O)CN(CC(C)O)CC(C)O` (stereo not given), the Potency result in experiment [1], in experiment [2], in experiment [3], in experiment [4], in experiment [5] and in experiment [6] was “inactive” throughout. In addition, the Potency entry in [7] and in [8] was “inactive” each time.

For the compound `CC1CC(=O)O1` (stereo not given), the Potency result in experiment [1], in [2], in experiment [3], in [4], in experiment [5] and in [6] was “inactive” throughout. For the same compound, the Potency result in experiment [7], in experiment [8] and in experiment [10] was “inactive” in each case. Further, the compound was called inactive in [9].

For `ClC(Cl)=C(Cl)C(Cl)=C(Cl)Cl`, the Potency entry in experiment [1], in [2], in [3], in experiment [4], in experiment [6] and in [8] was “inactive” throughout.

`N#CC(c1ccccc1)c1ccccc1`: the Potency entry in experiment [1], in experiment [2], in experiment [3], in experiment [4], in [5] and in experiment [6] was “inactive” each time. In addition, the Potency result in experiment [7], in experiment [8] and in experiment [10] was “inactive” in each case. In experiment [9], the outcome was inactive.

Regarding `CN(C)P(=O)(N(C)C)N(C)C`, the Potency entry in [1], in experiment [2], in experiment [3], in experiment [4], in [5] and in experiment [6] was “inactive” in each case. Moreover, the Potency entry in experiment [7], in experiment [8] and in [10] was “inactive” throughout. In addition, the call in experiment [9] was inactive.

With `O=NN1CCOCC1`, the Potency entry in [1], in experiment [2], in [3], in experiment [4], in experiment [6] and in experiment [8] was “inactive” each time. The call in experiment [9] was inactive.

Take `CCOC(=O)c1ccccc1N`: the Potency result in experiment [1], in [2], in experiment [3], in experiment [4], in [5] and in [6] was “inactive” throughout. For the same compound, the Potency result in experiment [7] and in [8] was “inactive” in each case. Besides, in experiment [9], the compound was classed as inactive.

For the compound `OCCOCCO`, the Potency result in experiment [1], in experiment [2], in experiment [3], in experiment [4], in experiment [5] and in experiment [6] was “inactive” in each case. Besides, the Potency result in experiment [7], in [8] and in experiment [10] was “inactive” each time. For the same compound, the compound was classed as inactive in experiment [9].

For the compound `CCCCCCCCCc1ccc(O)cc1`, the Potency entry in experiment [1], in experiment [3], in experiment [4], in experiment [6], in experiment [8] and in experiment [10] was “inactive” throughout. Further, the call in experiment [9] was inactive.

For `C=CC(=O)OCC(CC)(COC(=O)C=C)COC(=O)C=C`, the Potency in experiment [1] was 11 µM (active); in [3], 13.8 µM (active); in [4] it was 12.6 µM (active); in experiment [6], “inactive and 13.8 µM (active)”. The Potency entry in experiment [5] is “inactive”. Besides, the compound was classed as inactive in experiment [9].

Regarding `CCOP(=O)(OCC)OCC`, the Potency result in experiment [1], in experiment [2], in [3], in [6] and in experiment [10] was “inactive” throughout. For the same compound, in [9], the result was inactive.

Regarding `Brc1ccc(Br)cc1`, the Potency entry in [1], in experiment [2], in experiment [4], in experiment [5], in experiment [6] and in experiment [7] was “inactive” each time. In [8], the Potency result was “inactive”. Further, the compound was called inactive in experiment [9].

Regarding `CC(C)(c1ccc(OCC2CO2)cc1)c1ccc(OCC2CO2)cc1` (stereo not given), in experiment [1], the Potency is 34.7 µM (active). The Potency entry in experiment [3], in [4], in [6] and in experiment [8] was “inactive” throughout.

For the compound `[CH3][Sn]([Cl])([Cl])[Cl]`, the Potency entry in experiment [1], in experiment [2], in experiment [3], in experiment [4], in experiment [6] and in experiment [8] was “inactive” in each case. In addition, the Potency entry in [10] was “inactive”. Moreover, the call in experiment [9] was inactive.

With `Cc1cc(Cl)ccc1N=CN(C)C`, the Potency result in experiment [1], in [2], in experiment [3], in experiment [4], in experiment [6] and in [8] was “inactive” each time. Also, the Potency entry in [10] is “inactive”. Further, the outcome in experiment [9] was inactive.

As for `O=C(O)c1nn(Cc2ccc(Cl)cc2Cl)c2ccccc12`, the Potency entry in experiment [1], in experiment [3], in experiment [4] and in experiment [6] was “inactive” throughout. In addition, the call in experiment [9] was inactive.

Take `CNC(=O)Oc1cccc2c1OC(C)(C)C2`: the Potency result in experiment [1], in experiment [2], in [3], in experiment [4] and in experiment [6] was “inactive” throughout. In addition, the result in experiment [9] was inactive.

Turning to `Cc1cccc(N=Nc2ccc(N(C)C)cc2)c1`, the Potency result in experiment [1], in experiment [2], in [3], in [4], in [6] and in [10] was “inactive” in each case. The call in experiment [9] was inactive.

With `Clc1ccccc1-c1nnc(-c2ccccc2Cl)nn1`, the Potency result in experiment [1], in experiment [2], in experiment [3], in experiment [4], in experiment [6] and in [8] was “inactive” each time. For the same compound, in experiment [10], the Potency entry is “inactive”. Besides, the outcome in [9] was inactive.
